Bioassay records: PubChem BioAssay, National Center for Advancing Translational Sciences (NCATS)
Compounds with a hit are over-represented: about 6.1% of the library has one in this group of screens.
D1 agonist: human D1 receptor agonism | P21728 | HEK293 T-REx D1 cells, calcium flux, agonist mode | activation, % at 2 µM | 1% of 360,000 active | AID 504660; in the data active = activation above about 30%; also: 0% is about no effect
Target sequence (P21728 whole entry, looked up): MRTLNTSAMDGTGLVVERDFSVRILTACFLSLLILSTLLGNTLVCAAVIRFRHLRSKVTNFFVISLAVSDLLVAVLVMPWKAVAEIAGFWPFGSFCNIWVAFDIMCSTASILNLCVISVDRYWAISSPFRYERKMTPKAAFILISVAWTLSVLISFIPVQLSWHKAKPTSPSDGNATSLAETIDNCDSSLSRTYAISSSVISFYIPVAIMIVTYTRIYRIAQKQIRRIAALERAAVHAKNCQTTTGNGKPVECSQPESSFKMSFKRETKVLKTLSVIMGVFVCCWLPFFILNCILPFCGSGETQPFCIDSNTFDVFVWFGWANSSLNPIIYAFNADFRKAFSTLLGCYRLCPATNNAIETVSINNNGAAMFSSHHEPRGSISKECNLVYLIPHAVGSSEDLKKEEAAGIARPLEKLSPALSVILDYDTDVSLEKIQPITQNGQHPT
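Agonism was scored from calcium flux recorded over 180 s (1 read/s) after pintool compound addition, following a 10-cycle baseline. Cells were inducible force-coupled HEK293 TREx D1, plated overnight at 30 C and loaded with no-wash calcium dye.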
D3 ag: D3 dopamine receptor (human) agonism; max activation, %; D3R DiscoveRx beta-arrestin cells, luminescence, 90 min; AID 652048; 0.58% of 410,000 active; P35462; in the data active = max activation above about 30%; also: 0% is about no effect
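Agonist mode: compounds and dopamine controls were applied to plated cells for 90 min at 37 degrees C after an overnight attachment at 1500 cells/well. Luminescent read-out followed 30 - 60 minutes at room temperature with DiscoveRx detection reagent.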
D1 PAM: human D1 dopamine receptor positive modulation; P21728; HEK293 TREx D1 cells, calcium flux, dopamine EC20 potentiation; potentiation, % at 10 µM; 0.036% of 360,000 active; in the data active = potentiation above about 30%; also: 0% is about no effect
D1 antag: human D1 dopamine receptor antagonism; HEK293 TREx D1 cells, calcium flux, dopamine EC80; hits give low values; activity change, negative = inhibition, % at 10 µM; 3.2% of 360,000 active; AID 504652; in the data active = activity change below about -30%; also: % is scaled to controls: 0 for no effect and ±100 for the full control effect
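Tetracycline-induced HEK293 T-REx cells with force-coupled D1 receptor were loaded with a no-wash calcium dye. Compound was added after a 10 s baseline and read kinetically for 180 s; EC80 dopamine was then added and calcium flux followed another 180 s.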
DRD3 antagonist: D3 dopamine receptor (human) antagonism; D3R cells, DiscoveRx beta-arrestin luminescence, antagonist mode; hits give low values; P35462; 2.5% of 360,000 active; max response, negative = inhibition, %; in the data active = max response below about -50%; inconclusive = no clear call, values can overlap the other calls; also: % is scaled to controls: 0 for no effect and ±100 for the full control effect
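Cells expressing the human receptor were seeded at 1500 cells/well, incubated overnight at 37 degrees C in 5% CO2, then exposed to library compounds with dopamine controls for 90 minutes at 37 degrees C before luminescent detection.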
The depositor's hits bear a star.

C[C@@H]1CN([C@H](C)CO)C(=O)CCCn2nncc2CO[C@@H]1CN(C)S(=O)(=O)c1ccc(-n2cccn2)cc1 was read as D3 ag 0.3 and DRD3 antagonist -1.5.
Screening CC(C)C#Cc1ccc2c(c1)O[C@@H](CN(C)C(=O)c1cnccn1)[C@@H](C)CN([C@@H](C)CO)S2(=O)=O returned D3 ag 0.7 and DRD3 antagonist -16.2.
For CCCCC(=O)Nc1ccc(C(=O)NCCc2ccccc2)cc1 the results were D1 agonist 0.0, D3 ag -17.1, D1 PAM -3.8, D1 antag -1.3 and DRD3 antagonist -62.3*.
Screening O=[N+]([O-])c1ccccc1/C=C/CN1CCCCC1 returned D1 agonist 2.5, D3 ag -28.1, D1 PAM -5.1, D1 antag -29.8 and DRD3 antagonist -70.5*.
Screening CCSc1nnc(NC(=O)Cc2cccc(OC)c2)s1 returned D1 agonist -0.4, D3 ag -4.5, D1 PAM 10.8, D1 antag 18.3 and DRD3 antagonist -6.1.
Screening O=[N+]([O-])c1ccccc1OCCCNCc1ccccc1 returned D1 agonist 2.4, D3 ag -12.3, D1 PAM -9.1, D1 antag -22.9 and DRD3 antagonist -63.3*.
Screening CCOC(=O)C(CCCOc1cccc(CC)c1)C(=O)OCC returned D1 agonist 3.2, D3 ag 3.1, D1 PAM 2.1, D1 antag -5.6 and DRD3 antagonist -4.4.
COc1cc(CNCc2ccccn2)ccc1OCC(=O)NC1CCCCC1 was read as D1 agonist 0.4, D3 ag -20.7, D1 PAM -0.4, D1 antag 3.3 and DRD3 antagonist -25.2.
`Cc1ccc(C(=O)Nc2ccccc2[N+](=O)[O-])cc1S(=O)(=O)N1CCOCC1` gave D1 agonist 0.6, D3 ag -6.8, D1 PAM -5.9, D1 antag -33.9* and DRD3 antagonist 1.0.
For COc1ccccc1N1CCN(C(=O)c2cc3c(=O)n(C)c4ccccc4c3s2)CC1 the results were D1 agonist 1.6, D3 ag -16.2, D1 PAM -0.6 and D1 antag -53.3*.
Screening Cc1cc(C(=O)CSc2nnc(N)s2)c(C)n1Cc1cccs1 returned D1 agonist 8.8, D3 ag 1.7, D1 PAM -7.0, D1 antag -38.7* and DRD3 antagonist 15.6.
Screening CN1C(=O)c2[nH]nc(-c3ccc(F)cc3)c2C1c1cccc(O)c1 (centres undefined) returned D1 agonist 0.1, D3 ag 14.2, D1 PAM 3.4 and D1 antag 16.3.
`Cc1ccc(NC(=O)C2CCN(S(=O)(=O)c3c(C)noc3/C=C/c3ccco3)CC2)cc1C` gave D1 agonist 2.9, D3 ag -11.3, D1 PAM 3.3 and D1 antag -2.5.
O=c1ccc2cc(S(=O)(=O)N3CCN(c4ccccc4F)CC3)ccc2[nH]1 was read as D1 agonist 12.4, D3 ag 1.5, D1 PAM -9.7, D1 antag -34.4* and DRD3 antagonist 17.6.
COc1cccc(NC(=O)CN2C(=O)C3(SCC(=O)N3c3cc(C)cc(C)c3)c3ccccc32)c1 (centres undefined) was read as D1 agonist 3.2, D3 ag 2.1, D1 PAM -3.2 and D1 antag 0.2.
Screening CCc1ccc(NC(=O)c2[nH]c(C)c(C(C)=O)c2C)cc1 returned D1 agonist 19.4, D3 ag -5.4, D1 PAM -9.0, D1 antag -38.7* and DRD3 antagonist 3.6.
CCOC(=O)CCc1cc(F)c(S(=O)(=O)N2CCN(S(=O)(=O)c3ccc4c(c3)OCCO4)CC2)cc1F was read as D1 agonist 2.6, D1 PAM -3.0 and D1 antag 12.8.
`CCCCn1c(=N)n(CCOc2ccccc2OC)c2ccccc21` gave D1 agonist 32.7*, D3 ag -8.0, D1 PAM -7.7 and D1 antag -3.0.
`Cc1ccc(C2C(C(=O)c3ccco3)=C(O)C(=O)N2c2nnc(C)s2)cc1` (centres undefined) gave D1 agonist 18.5, D3 ag 1.0, D1 PAM 14.3, D1 antag -4.9 and DRD3 antagonist 10.8.
For CCCC(=O)O[C@]1(C(=O)COC(C)=O)CC[C@H]2[C@@H]3C[C@H](F)C4=CC(=O)C=C[C@]4(C)[C@@]3(F)[C@@H](O)C[C@@]21C the results were D1 agonist 2.3, D3 ag 2.2, D1 PAM 3.9, D1 antag 12.1 and DRD3 antagonist 9.5.
`CCc1ccc(-c2nc3cc(NC(=O)c4cc5ccccc5cc4OC)ccc3o2)cc1` gave D1 agonist 3.3, D3 ag 9.3, D1 PAM -1.0 and D1 antag -3.2.
Screening CCOc1ccc(C2N(c3ccc(Cl)cc3)C(=O)C3CCCN32)cc1OC (centres undefined) returned D1 agonist 1.7, D3 ag -2.1, D1 PAM -3.6, D1 antag -42.4* and DRD3 antagonist -21.2.
For O=C(CN1C(=O)C2CCCCC2C1=O)Nc1ccc(OC(F)F)c(Cl)c1 (centres undefined) the results were D1 agonist 1.2, D3 ag -6.5, D1 PAM -2.4, D1 antag -31.9* and DRD3 antagonist -1.8.
COc1cc(CNC(C)(C)C)ccc1OCC(=O)NC(C)(C)C was read as D1 agonist 3.2, D3 ag 1.5, D1 PAM -1.4, D1 antag 17.2 and DRD3 antagonist -4.0.
Screening CC(C)C(=O)NC(=S)Nc1ccc(S(=O)(=O)N(C)Cc2ccccc2)cc1 returned D1 agonist 1.7, D3 ag -7.5, D1 PAM -11.3, D1 antag -34.6* and DRD3 antagonist 37.1.
For COc1ccc(CCNC(=O)C2CCN(S(=O)(=O)c3ccc(C)cc3)CC2)cc1 the results were D1 agonist 8.4, D3 ag -7.8, D1 PAM -12.4, D1 antag -34.7* and DRD3 antagonist -18.3.
COc1cccc(OCCNC(=O)Nc2cc(F)c(F)cc2Cl)c1 was read as D1 agonist 9.3, D3 ag 6.0, D1 PAM 19.9, D1 antag -39.6* and DRD3 antagonist -10.0.
`Cc1cc(C)c(C)c(S(=O)(=O)N2CCN(S(=O)(=O)c3ccc4c(c3)OCCO4)CC2)c1C` gave D1 agonist 5.2, D1 PAM -2.1 and D1 antag -48.5*.
Screening C[Se]CC[C@H](N)C(=O)O returned D3 ag 2.0.
